Reference: PubChem BioAssay (NCATS)
“And” between values parts separate entries of the source, which are not always exact repeats. Equal values may be shown once. Inconclusive results are not listed. The source made the active and inactive calls. Unless noted, calls follow the shape of the full dose curve.

Assays:
[1] = qHTS assay for small molecule agonists of retinoid X receptor alpha signaling (AID 588544); conditions: HEK293T RXRa-UAS-bla, beta-lactamase reporter, 18 h; 530 nm emission;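 as to activation: 0% = DMSO basal wells and 100% = reference agonist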
[2] = target: Retinoic acid receptor RXR-alpha (Homo sapiens) (UniProt P19793); test: as above; conditions: HEK293T RXRa-UAS-bla, beta-lactamase reporter, 18 h; series mostly up to 76.7 µM
[3] = target: Thyroid hormone receptor beta (Homo sapiens) (UniProt P10828); test: qHTS assay for small molecule agonists of thyroid hormone receptor beta signaling (AID 588545); conditions: TR-UAS-bla GripTite HEK 293, beta-lactamase ratio, agonist mode, 18 h, percent of T3 response, DMSO as zero; series mostly up to 76.7 µM
Summary of the method: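 In this cell-based screen, titrated compounds act on HEK 293 cells held in medium with 2% charcoal/dextran FBS, NEAA and pyruvate for 18 hrs at 37 C. Responses are expressed relative to T3 (10 nM) as 100% and basal DMSO as 0%.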

[4] = qHTS assay for small molecule antagonists of retinoid X receptor alpha signaling (AID 588546; active = well fitted inhibition curve with a large enough effect in the signal ratio, with a control signal flat, not every such curve was filed as active; the % refers to the signal ratio;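 also: cells stimulated with 9-cis-retinoic acid as agonist; % is scaled to controls: 0 for no effect and ±100 for the full control effect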); conditions: HEK293T RXRa-UAS-bla, beta-lactamase ratio, antagonist mode; measured here: W530 green channel, cytotoxicity proxy
Summary of the method: (§1)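 Beta-lactamase reporter inhibition, read as CCF4 fluorescence ratio (ex 405, em 460/530 nm) after 2 h at RT. HEK293T UAS-bla cells, 2500/well, were stimulated with 9-cis-RA at 500 or 100 nM final alongside test compound for 18 h at 37 C.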

[5] = target: Retinoic acid receptor RXR-alpha (Homo sapiens) (UniProt P19793); test: as above; conditions: HEK293T RXRa-UAS-bla, beta-lactamase ratio, antagonist mode
Summary of the method: as §1

[6] = target: Thyroid hormone receptor beta (Homo sapiens) (UniProt P10828); test: qHTS assay for small molecule antagonists of thyroid hormone receptor beta signaling (AID 588547; active = well fitted inhibition curve with a large enough effect in the signal ratio, with a control signal flat, not every such curve was filed as active; the % refers to the signal ratio;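 also: cells stimulated with 0.4 nM T3 agonist during compound exposure; % is scaled to controls: 0 for no effect and ±100 for the full control effect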); conditions: TR-UAS-bla HEK293, beta-lactamase ratio, antagonist mode, 18 h
Summary of the method: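 TR-UAS-bla GripTite HEK293 cells in 2% charcoal/dextran FBS medium; compounds 0.59 nM to 92 uM with T3 at 0.4nM final, 18 h at 37 C. Beta-lactamase read by CCF4 fluorescence (460/530 nm); Hill fits gave IC50 and efficacy.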

[7] = target: Voltage-gated inwardly rectifying potassium channel KCNH2 (Homo sapiens) (UniProt Q12809); test: qHTS Assay for Small Molecule Inhibitors of the Human hERG Channel Activity (AID 588834; active = well fitted inhibition curve with a large enough effect;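 also: top concentration of the series differs between compounds; % is scaled to controls: 0 for no effect and ±100 for the full control effect; lower thallium flux fluorescence means stronger hERG block; nearly all actives have a fitted effect of over 50% in size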); conditions: U2OS BacMam hERG, FluxOR thallium flux fluorescence; series mostly up to 92.2 µM
Summary of the method: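 Kinetic FDSS fluorescence; U2OS + hERG BacMam (~100 virus particles/cell); FluxOR Tl+ flux; ~10 min cpd; AC50 (Hill).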

[8] = qHTS assay for small molecule activators of the p53 signaling pathway (AID 651743; active = well fitted activation curve with a large enough effect in the signal ratio, not every such curve was filed as active; the % refers to the signal ratio; also: % of control where 0% means no effect); conditions: HCT-116 p53RE-bla, beta-lactamase FRET ratio, 16 h; stronger effect = higher value
Summary of the method: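 HCT-116 p53RE-bla, 4,000 cells/well; 5 h settle; cpd/DMSO 16 h, 37 C; LiveBLAzer B/G 2 h RT; fluorescence intensity.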

[9] = qHTS assay for small molecule activators of the nuclear factor-kappa B (NF-kB) signaling pathway (AID 651749; active = well fitted activation curve with a large enough effect in the signal ratio; the % refers to the signal ratio; also: % of control where 0% means no effect); conditions: NF-kB-bla ME-180 cells, beta-lactamase FRET ratio, 16 h; stronger effect = higher value
Summary of the method: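 Incubation lasted 16 hr at 37C in 5% CO2 after 23 nL compound addition to ME-180 NF-kB-bla cells. Activation appears as beta-lactamase-mediated FRET loss.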

[10] = qHTS assay for small molecule agonists of the antioxidant response element (ARE) signaling pathway (AID 651741; active = well fitted activation curve with a large enough effect in the signal ratio; the % refers to the signal ratio; also: % of control where 0% means no effect); conditions: HepG2 ARE-bla reporter, beta-lactamase FRET ratio, 16 h; series mostly up to 96 µM
Summary of the method: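 HepG2 ARE-bla cells plated at 2,000 cells/well and incubated 5 h at 37 C/5% CO2 received 23 nL compound in DMSO. After 16 h at 37 C, LiveBLAzer B/G FRET substrate was applied for 2 h at room temperature and fluorescence read.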

Retinoic acid receptor RXR-alpha (Homo sapiens), sequence (P19793 whole entry, looked up): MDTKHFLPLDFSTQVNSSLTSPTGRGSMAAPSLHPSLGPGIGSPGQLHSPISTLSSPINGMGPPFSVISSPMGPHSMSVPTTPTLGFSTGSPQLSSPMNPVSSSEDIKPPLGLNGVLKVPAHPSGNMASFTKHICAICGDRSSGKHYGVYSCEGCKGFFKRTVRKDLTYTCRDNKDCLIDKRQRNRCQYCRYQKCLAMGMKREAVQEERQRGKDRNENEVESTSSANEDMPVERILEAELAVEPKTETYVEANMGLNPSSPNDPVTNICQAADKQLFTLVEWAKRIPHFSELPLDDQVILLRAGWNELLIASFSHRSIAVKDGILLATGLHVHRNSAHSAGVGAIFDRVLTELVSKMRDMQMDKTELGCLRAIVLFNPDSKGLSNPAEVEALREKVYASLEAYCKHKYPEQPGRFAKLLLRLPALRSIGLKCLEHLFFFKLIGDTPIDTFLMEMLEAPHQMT
Thyroid hormone receptor beta (Homo sapiens), sequence (P10828 whole entry, looked up): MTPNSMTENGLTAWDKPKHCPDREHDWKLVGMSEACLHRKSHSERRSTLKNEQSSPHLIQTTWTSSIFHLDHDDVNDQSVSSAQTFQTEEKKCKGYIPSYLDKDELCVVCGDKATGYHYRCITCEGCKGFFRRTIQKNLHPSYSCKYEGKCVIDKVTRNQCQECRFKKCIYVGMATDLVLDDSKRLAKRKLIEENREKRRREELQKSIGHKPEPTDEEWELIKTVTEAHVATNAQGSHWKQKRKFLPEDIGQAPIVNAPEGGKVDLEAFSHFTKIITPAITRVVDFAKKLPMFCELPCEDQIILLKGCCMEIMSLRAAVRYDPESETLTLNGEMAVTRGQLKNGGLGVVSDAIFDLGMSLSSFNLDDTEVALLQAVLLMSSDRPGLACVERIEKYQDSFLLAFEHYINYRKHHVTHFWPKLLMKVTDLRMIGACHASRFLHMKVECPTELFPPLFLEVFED
Voltage-gated inwardly rectifying potassium channel KCNH2 (Homo sapiens), sequence (Q12809 whole entry, looked up): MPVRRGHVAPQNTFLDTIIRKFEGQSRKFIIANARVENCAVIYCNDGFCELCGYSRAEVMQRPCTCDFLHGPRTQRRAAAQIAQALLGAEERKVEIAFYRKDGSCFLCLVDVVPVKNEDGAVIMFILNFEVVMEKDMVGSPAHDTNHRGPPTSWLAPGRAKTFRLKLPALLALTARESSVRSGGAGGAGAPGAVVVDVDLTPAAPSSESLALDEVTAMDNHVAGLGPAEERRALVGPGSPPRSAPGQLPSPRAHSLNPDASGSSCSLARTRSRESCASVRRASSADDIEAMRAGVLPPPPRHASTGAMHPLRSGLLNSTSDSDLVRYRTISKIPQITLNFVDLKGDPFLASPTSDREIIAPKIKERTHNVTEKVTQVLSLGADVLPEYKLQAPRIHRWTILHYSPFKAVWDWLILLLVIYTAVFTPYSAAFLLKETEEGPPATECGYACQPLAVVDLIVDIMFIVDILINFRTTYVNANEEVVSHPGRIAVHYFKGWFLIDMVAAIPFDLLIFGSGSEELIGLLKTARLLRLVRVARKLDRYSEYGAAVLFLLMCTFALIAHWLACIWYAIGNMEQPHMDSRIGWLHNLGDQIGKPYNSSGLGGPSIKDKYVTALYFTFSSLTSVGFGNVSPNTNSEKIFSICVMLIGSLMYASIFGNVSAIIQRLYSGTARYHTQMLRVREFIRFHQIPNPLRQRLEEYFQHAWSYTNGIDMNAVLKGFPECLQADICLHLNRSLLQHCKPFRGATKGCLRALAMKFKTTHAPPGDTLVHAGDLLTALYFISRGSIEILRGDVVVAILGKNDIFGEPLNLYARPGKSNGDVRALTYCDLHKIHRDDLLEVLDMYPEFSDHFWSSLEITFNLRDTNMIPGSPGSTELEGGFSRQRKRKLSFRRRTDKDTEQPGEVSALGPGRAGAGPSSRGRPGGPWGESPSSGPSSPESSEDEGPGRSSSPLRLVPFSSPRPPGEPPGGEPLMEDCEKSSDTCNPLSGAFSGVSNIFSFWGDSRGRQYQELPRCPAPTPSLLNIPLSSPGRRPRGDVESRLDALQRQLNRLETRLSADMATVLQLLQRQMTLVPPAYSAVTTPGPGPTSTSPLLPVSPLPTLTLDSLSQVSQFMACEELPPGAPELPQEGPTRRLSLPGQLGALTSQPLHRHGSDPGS

Cc1ccc(CO)cc1
max response [1]: -4.09%
outcome [2]: inactive
outcome [3]: inactive
max response [4]: -4.56%
max response [5]: 0.12% (inactive)
activity change % (negative = inhibition) [6]: 14.7% (inactive)
Potency [7]: inactive
activation [8]: -4.79% (inactive)
activation [9]: -1.4% (inactive)

CC(=O)c1ccc([N+](=O)[O-])cc1
max response [1]: -7.91%
outcome [2]: inactive
outcome [3]: inactive
max response [4]: 4.7%
max response [5]: 1.74% (inactive)
activity change % (negative = inhibition) [6]: -0.995% (inactive)
Potency [7]: inactive
activation [9]: 0.321% (inactive)

CCCCC(=O)N(C)C
max response [1]: -11.8%
outcome [2]: inactive
outcome [3]: inactive
max response [4]: -2.95%
max response [5]: 11.5% (inactive)
activity change % (negative = inhibition) [6]: 6.71% (inactive)
Potency [7]: inactive
activation [8]: -1.85% (inactive)
activation [9]: -0.0165% (inactive)

c1ccc2n[nH]nc2c1
max response [1]: -15.8%
outcome [2]: inactive
outcome [3]: inactive
max response [4]: -16.6%
max response [5]: -7.97% (inactive)
activity change % (negative = inhibition) [6]: -7.43% (inactive)
Potency [7]: inactive
activation [8]: -4.32% (inactive)
activation [9]: 1% (inactive)

Cc1cccc(C)c1O
max response [1]: -16.7%
outcome [2]: inactive
outcome [3]: inactive
max response [4]: 3.79%
max response [5]: -1.13% (inactive)
activity change % (negative = inhibition) [6]: -9.8% (inactive)
Potency [7]: inactive
activation [8]: -0.5% (inactive)
activation [9]: -0.357% (inactive)

Nc1ccccc1S(=O)(=O)O
max response [1]: 0.0246%
outcome [2]: inactive
outcome [3]: inactive
max response [4]: -2.85%
max response [5]: 1.63% (inactive)
activity change % (negative = inhibition) [6]: 5.88% (inactive)
Potency [7]: inactive
activation [8]: -0.779% (inactive)
activation [9]: -0.0968% (inactive)

c1ccc(Oc2ccccc2)cc1
max response [1]: -5.86% and -5.26%
outcome [2]: inactive
outcome [3]: inactive
max response [4]: -2.47% and -11.6%
max response [5]: -1.69% (inactive) and -4.15% (inactive)
activity change % (negative = inhibition) [6]: 13.9% (inactive) and 3.24% (inactive)
Potency [7]: inactive
activation [8]: -0.263% (inactive) and 10.2% (inactive)
activation [9]: -0.173% (inactive) and -1.25% (inactive)

C=CCCCCCCC=C
max response [1]: -11.6%
outcome [2]: inactive
outcome [3]: inactive
max response [4]: -1.72%
max response [5]: -6.51% (inactive)
activity change % (negative = inhibition) [6]: -6.39% (inactive)
Potency [7]: inactive
activation [8]: 0.568% (inactive)
activation [9]: -0.256% (inactive)

OC/C(Br)=C(\Br)CO
max response [1]: -4.05%
outcome [2]: inactive
outcome [3]: inactive
max response [4]: -2.68%
max response [5]: -0.311% (inactive)
activity change % (negative = inhibition) [6]: -11.8% (inactive)
Potency [7]: inactive
activation [9]: 0.22% (inactive)

CCCC(C)CO (configuration not stated)
max response [1]: -14.8%
outcome [2]: inactive
outcome [3]: inactive
max response [4]: 5%
max response [5]: -5.45% (inactive)
activity change % (negative = inhibition) [6]: 6.59% (inactive)
Potency [7]: inactive
activation [8]: 0.0206% (inactive)
activation [9]: -0.126% (inactive)

Nc1cccc2c(=O)[nH][nH]c(=O)c12
max response [1]: -4.82%
outcome [2]: inactive
outcome [3]: inactive
max response [4]: -2.09%
max response [5]: 12.7% (inactive)
activity change % (negative = inhibition) [6]: -3.76% (inactive)
Potency [7]: inactive
activation [8]: -2.14% (inactive)
activation [9]: 0.176% (inactive)

CN(C)c1cccc(O)c1
max response [1]: -0.228%
outcome [2]: inactive
outcome [3]: inactive
max response [4]: -1.21%
max response [5]: 8.46% (inactive)
activity change % (negative = inhibition) [6]: 5.73% (inactive)
Potency [7]: inactive
activation [9]: -0.862% (inactive)

O=C1C=CCCC1
max response [1]: 8.41%
outcome [2]: inactive
outcome [3]: inactive
max response [4]: -1.74%
max response [5]: -1.33% (inactive)
activity change % (negative = inhibition) [6]: -3.89% (inactive)
Potency [7]: inactive
activation [8]: -3.28% (inactive)
activation [9]: -0.0951% (inactive)

Cc1c(C(=O)O)cccc1[N+](=O)[O-]
max response [1]: -9.97%
outcome [2]: inactive
outcome [3]: inactive
max response [4]: -4.5%
max response [5]: -1.44% (inactive)
activity change % (negative = inhibition) [6]: 12.8% (inactive)
Potency [7]: inactive
activation [8]: 1.1% (inactive)
activation [9]: 0.0023% (inactive)

CCCCOCCOCCOCCCC
max response [1]: -13.3%
outcome [2]: inactive
outcome [3]: inactive
activity change % (negative = inhibition) [6]: 3.11% (inactive)
Potency [7]: inactive
activation [8]: -0.253% (inactive)
activation [9]: 0.513% (inactive)

CCOC(=O)C(C)C(C)=O (configuration not stated)
max response [1]: -14.3%
outcome [2]: inactive
outcome [3]: inactive
activity change % (negative = inhibition) [6]: 2.26% (inactive)
Potency [7]: inactive
activation [8]: 6.52% (inactive)

Cc1cc(C)cc([N+](=O)[O-])c1
max response [1]: 8.04%
outcome [2]: inactive
outcome [3]: inactive
max response [4]: 5.59%
max response [5]: 4.7% (inactive)
Potency [7]: inactive
Potency [10]: inactive
activation [8]: -0.0084% (inactive)

CC(=O)OCc1ccco1
max response [1]: 9.34%
outcome [2]: inactive
max response [4]: -0.347%
max response [5]: 29.2% (inactive)
activity change % (negative = inhibition) [6]: -12.4% (inactive)
Potency [7]: inactive

O=CNc1ccccc1
max response [1]: -8.25%
outcome [2]: inactive
outcome [3]: inactive
max response [4]: 2.83%
max response [5]: 1.7% (inactive)
Potency [7]: inactive

CC(=O)CC(C)C
max response [1]: -6.71%
outcome [2]: inactive
outcome [3]: inactive
max response [4]: -1.65%
max response [5]: 12.3% (inactive)
activity change % (negative = inhibition) [6]: -3.32% (inactive)
Potency [10]: inactive
activation [8]: -2.45% (inactive)
activation [9]: 0.24% (inactive)

Cc1cccc(C(=O)O)c1[N+](=O)[O-]
max response [1]: -4.96%
outcome [2]: inactive
outcome [3]: inactive
activity change % (negative = inhibition) [6]: -11.8% (inactive)
Potency [7]: inactive
activation [8]: 1.31% (inactive)

NCCCCCCN
max response [1]: 1.96%
outcome [2]: inactive
outcome [3]: inactive
max response [4]: -3.24%
max response [5]: 17.1% (inactive)
Potency [7]: inactive
Potency [10]: inactive
activation [8]: -1.12% (inactive)
activation [9]: -0.106% (inactive)

CC(C)C(C)C
max response [1]: -13.5%
outcome [2]: inactive
max response [4]: -13.7%
max response [5]: -1.83% (inactive)
activity change % (negative = inhibition) [6]: -4.52% (inactive)
Potency [7]: inactive

Cc1ccc(C)c([N+](=O)[O-])c1
max response [1]: -15.2%
outcome [2]: inactive
outcome [3]: inactive
activity change % (negative = inhibition) [6]: 0.688% (inactive)
Potency [7]: inactive
activation [9]: 0.199% (inactive)
